# Compounds with a hit are over-represented: about 3.2% of the library has one in this group of screens.
# RE007 growth inh = qHTS Assay for Inhibitors of the HIV-1 protein Vpr; S. pombe RE007 Vpr strain, BacTiter-Glo ATP luminescence, 24 h; Potency, µM (highest dose often 92.2 µM), for the others: top-dose activity change, negative = less growth, actives largely listed as inhibitors; 360,000 tested, 0.21% active; AID 651644, 2012; active = well fitted falling curve with a large enough effect; inconclusive = small, poorly fitted or top-dose-only effect; inactive = no such curve, though single readings can be large or run the other way; also: nearly all actives have a fitted effect of over 50% in size
#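 Fission yeast RE007 carrying one integrated HIV-1 vpr copy, seeded at OD 0.01 in PMG+AL medium with 23 nL pinned compound. Grown 24 h at 30 degrees; viability read by BacTiter-Glo luminescence after 5 min.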
# AmpC detergent = qHTS Inhibitors of AmpC Beta-Lactamase (assay with detergent). AID 485294, 2010. 370,000 tested, 0.041% active. AmpC hydrolysis of nitrocefin, absorbance 480 nm, 0.01% Triton. P00811. Potency, µM (titrated, usually from 114 µM), for inactives: top-dose activity change, negative = inhibition, most hits filed as inhibitors;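 also: 0% = no-compound wells and -100% = no-enzyme wells; nearly all actives have a fitted effect of over 25% in size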
# Target sequence (P00811 whole entry, looked up): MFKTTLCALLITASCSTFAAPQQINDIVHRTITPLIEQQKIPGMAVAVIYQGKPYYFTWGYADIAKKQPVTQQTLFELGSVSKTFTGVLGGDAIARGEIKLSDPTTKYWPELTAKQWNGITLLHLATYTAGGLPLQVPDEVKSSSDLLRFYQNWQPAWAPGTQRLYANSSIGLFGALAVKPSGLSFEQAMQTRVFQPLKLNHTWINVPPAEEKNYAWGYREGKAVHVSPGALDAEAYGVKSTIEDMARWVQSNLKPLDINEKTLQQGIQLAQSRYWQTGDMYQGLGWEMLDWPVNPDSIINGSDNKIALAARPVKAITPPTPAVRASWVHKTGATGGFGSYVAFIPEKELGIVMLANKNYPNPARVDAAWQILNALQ
#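 20 mM phosphate pH 7.0 + 0.01% (detergent screen) or 0.0001% Triton X-100; 5.3 nM AmpC reagent; cpd preinc 15 min RT; nitrocefin (800 uM stock) to start; A480 q20 s × 4 min; Activity was normalised to no-enzyme and no-compound control wells.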
# AMA1-RON2 inh = qHTS for Inhibitors of AMA1-RON; Towards Development of Antimalarial Drug Lead: Primary Screen. Plasmodium falciparum AMA1 (3D7) - RON2 peptide interaction. AlphaScreen AMA1-biotinylated RON2 peptide binding. Potency, µM (series often up to 58.2 µM), without a hit: at the highest dose activity change, negative = inhibition, most hits filed as inhibitors. 360,000 tested, 0.2% active. AID 720542, 2013;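 also: 0% = vehicle wells and -100% = peptide control; nearly all actives have a fitted effect of over 45% in size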
#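 AMA1 (3D7) with his tag at 25 nM final met compounds first, then biotinylated RON2 peptide at 25 nM; detection used donor plus acceptor beads, 10 µg/mL apiece, read by AlphaScreen after 30 min at room temperature.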
# AmpC no deterg = qHTS Inhibitors of AmpC Beta-Lactamase (assay without detergent); AID 485341, 2010; 330,000 tested, 0.52% active; Potency, µM (highest dose often 57.1 µM), for inactives: at the highest dose activity change, negative = inhibition, actives largely listed as inhibitors; P00811; AmpC nitrocefin hydrolysis, absorbance 480 nm, 0.0001% Triton;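 also: plate controls were no compound for no effect and no enzyme for full effect; nearly all actives have a fitted effect of over 20% in size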
#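 AmpC (5.3 nM in the dispensed reagent) in 20 mM phosphate pH 7.0 with 0.01% (detergent screen) or 0.0001% Triton X-100 was preincubated with compounds for 15 min at room temperature. Nitrocefin was then added from an 800 uM solution, and hydrolysis was followed at 480 nm.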
# Sm TGR block = qHTS Assay for the Inhibitors of Schistosoma Mansoni Peroxiredoxins | 360,000 tested, 3% active | purified TGR, DTNB reduction, TNB absorbance 405 nm | Potency, µM (top dose mostly 114 µM), for the others: at the highest dose activity change, negative = inhibition, hits mostly inhibitors; also: nearly all actives have a fitted effect of over 60% in size
#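 First, TGR (20 nM dispensed) and NADPH were mixed with compound. Second, a 15 min room-temperature incubation followed. Third, further NADPH and then DTNB were added to start the reaction. Finally, TNB absorbance was monitored kinetically.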
# Active calls of the source: *; i = inactive; ? = inconclusive; / = no result given; [ ] = dose if it differs, or a comment. Unless noted, calls follow the shape of the dose curve; as a rule, active = well fitted curve in the direction sought with a large enough effect; inconclusive = small, poorly fitted or top-dose-only effect, or another doubt; inactive = no such curve, though single readings can be large; an effect the other way counts as inactive or inconclusive. Unless noted, % is scaled to controls: 0 for no effect and ±100 for the full control effect; potency is read from the fitted curve at half-maximal effect.
SMILES,RE007 growth inh,AmpC detergent,AMA1-RON2 inh,AmpC no deterg,Sm TGR block
O=C(COC(=O)/C=C/c1ccco1)Nc1ccc(F)cc1Cl,-15.2%,-2.9%,-16.1%,-27.5%,31.6µM*
S=c1[nH]nc(COc2ccccc2)n1/N=C/C=C/c1ccccc1,-1.0%,-5.5%,17.4%[2.32 µM],-5.3%,5.5%
COC(=O)c1ccccc1NC1=C/C(=N\S(=O)(=O)c2cccs2)c2ccccc2C1=O,-28.8%,0.1%,3.16µM*,-54.5%,?
COc1ccc(N2CCN(CC(=O)c3ccc(Cl)cc3)CC2)cc1,0.5%,-8.8%,-3.7%,3.8%,11.2µM*
Clc1ccc(OCc2nnc(SCCN3CCCCC3)n2Cc2ccco2)cc1,-11.3%,?,-10.3%,70.7%,25.1µM*
C/C(CC(=O)Nc1ccc(Cl)cc1Cl)=N\NC(=O)c1ccco1,-16.3%,-11.9%,66.1%,7.94µM*,-18.4%
Cc1ccccc1NC(=S)NCc1ccc2[nH]c3c(c2c1)CCCC3,9.9%,?,43.5%,-35.2%,-9.0%
O=C(c1cccc(F)c1)N1CCN(Cc2ccco2)CC1,1.1%,-0.5%,-1.7%,-1.0%,-27.4%
CCS(=O)(=O)c1oc(-c2ccc(F)cc2)nc1S(=O)(=O)c1ccccc1,/,13.0%,/,/,0.708µM*
O=C(NC1CCCCC1)Oc1cc2oc(=O)sc2cc1Br,?,2.5%,0.0%,-37.7%,3.16µM*
CC(C)c1ccc(OC(=O)c2cc(-c3ccccc3)on2)cc1,/,26.0%,/,/,0.8%
Cc1ncc(C[n+]2csc(CCOC(=O)CC34CC5CC(CC(C5)C3)C4)c2C)c(N)n1,i,?,-1.7%,9.1%,44.7µM*
COc1ccc(NC(=O)CSc2oc(-c3ccco3)nc2S(=O)(=O)c2ccc(Br)cc2)c(OC)c1,/,3.6%,/,/,-25.4%
Cc1ccc(-n2c(Cl)c(Cl)nc(Cl)c2=O)cc1,10µM*,?,-1.6%,-2.8%,0.794µM*
COc1ccc(Cl)cc1NC(=O)CN1C(=O)CCS(=O)(=O)c2ccccc21,-8.5%,?,0.4%,-5.5%,50.1µM*
COc1ccc(C(=O)CCN2CCCCCC2)cc1,7.08µM*,-3.0%,-1.5%,-12.3%,17.8%
Cc1cccc(C(=O)n2nc(-c3cccnc3)nc2NCc2ccccc2)c1,/,-6.2%,/,/,0.4%
COc1cccc2cc(C(=O)C3=C(O)C(=O)N(CCN4CCOCC4)C3c3ccc(C)o3)oc12 (stereo not given),-5.7%,-2.0%,9.4%,0.9%,28.2µM*
Cc1ccnc(SC2CC(=O)N(c3ccc(Cl)cc3)C2=O)n1 (stereo not given),5.9%,-6.3%,1.1%,-6.6%,50.1µM*
CCOC(=O)CNC(=O)c1ccccc1,-16.5%,1.1%,41.4%,-11.4%,3.5%
Cc1ccc(N2CCN(C(=O)c3c(C)oc4ncn(CC(C)C)c(=O)c34)CC2)c(C)c1,/,17.9%,/,/,4.9%
CCOC(=O)C1=CC[C@@H](c2cccc(C)c2)N(S(=O)(=O)c2ccc(C)cc2)[C@H]1C(=O)OCC,13.5%,3.7%,-9.1%,51.9%,3.8%
O=C(NCc1ccc2[nH]c3c(c2c1)CCCC3)N1CCOCC1,/,-16.6%,/,65.9%,35.5µM*
CN(C)S(=O)(=O)c1cc(NC(=O)CN2CCc3ccccc32)ccc1Cl,2.6%,-8.6%,1.5%,-0.7%,44.7µM*
COc1ccc2c(C(=O)CCl)c[nH]c2c1,-14.7%,?,-15.7%,-14.1%,4.47µM*
SMILES,RE007 growth inh,AmpC detergent,AMA1-RON2 inh,AmpC no deterg,Sm TGR block
CC[n+]1c(/C=C/c2ccc(N(C)C)cc2)ccc2ccccc21,12.6µM*,?,?,0.0%,?
Cc1ccc2[nH]c3c(=O)n(CC(=O)Nc4ccc(Br)cc4C)ncc3c2c1,/,-0.7%,/,/,0.9%
O=C(Nc1ccccc1F)c1cc(-c2ccco2)nc2ccccc12,-22.3%,/,-23.8%,/,/
Oc1ccc(/C=N/N=C(c2ccccc2)c2ccccc2)c(O)c1O,?,0.2%,6.6%,-43.2%,-22.0%
O=c1oc2cc([N+](=O)[O-])ccc2nc1/C=C(O)/C=C/c1ccccc1,/,3.6%,/,-38.6%,35.5µM*
CCOc1ccccc1CNC(=O)c1sc2ncccc2c1-n1cccc1,/,-3.9%,/,/,-0.2%
COc1ccc(-c2nnc3ccc(SCC(=O)NCc4ccco4)nn23)cc1,18.0%,-10.8%,-6.2%,-4.6%,39.8µM*
CC(=O)c1ccc(NC(=O)CSc2nnc(-c3ccco3)o2)cc1,36.4%,-5.9%,9.3%,-4.0%,-9.7%
Cc1ccc(NC(=O)Cn2c(=O)n(Cc3nc(C)no3)c(=O)c3cc4c(cc32)OCO4)cc1,/,17.7%,/,/,7.9%
N#Cc1cnn(-c2nc(SCc3ccccc3)nc3sc4c(c23)CCCC4)c1N,-16.4%,5.3%,-10.8%,-38.6%,-21.7%
Cc1cc(C(=O)N/N=C/c2ccc(Cl)c([N+](=O)[O-])c2)c(C)n1-c1ccc(F)cc1,2.7%,-8.7%,8.4%,15.8µM*,-16.7%
CCOC(=O)C1=C(O)/C(=C\c2cccs2)N=C1C,-20.2%,?,10.1%,-6.4%,-14.9%
CCOc1ccc(NS(=O)(=O)c2ccc(-c3cc(C)no3)s2)cc1,/,0.4%,/,/,-1.7%
CCCCCCCOC(=O)C1=C(C)Nc2ncnn2C1c1cccs1 (stereo not given),-8.3%,-2.8%,-4.4%,-17.7%,5.0%
O=C(O)C[C@H]1c2cc(C(F)(F)F)ccc2S(=O)(=O)N1Cc1ccccc1,-5.4%,/,19.4%,/,/
Cc1ccc(CN2C(=O)c3ccccc3CC2(C)C(=O)NC2CCCCC2)cc1 (stereo not given),/,1.7%,/,/,-1.0%
CCCCN1C(=O)/C(=C/C=C/c2ccco2)C(=O)NC1=S,-0.9%,-0.8%,?,-52.2%,4.47µM*
CCOC(=O)CC1ON(C)C(=O)N1c1ccc(Cl)cc1Cl (stereo not given),-12.4%,2.1%,14.4%,/,0.3%
Cc1cc(C(=O)OCC(=O)NC(C)c2ccccc2)c(C)o1 (stereo not given),2.2%,-8.8%,1.2%,-6.8%,68.9%
COc1ccc(-n2c(Cc3cccn3C)nnc2SCC(=O)N2CCOCC2)cc1,0.5%,?,-2.1%,61.9%,-18.0%
O=C(CN1CCN(S(=O)(=O)c2ccc(F)cc2)CC1)c1ccc(O)c(O)c1,-5.4%,3.5%,13.0%,-7.8%,22.4µM*
Cc1ccc(Cn2c(C)c(CNC(C)c3ccccc3)c(C(=O)O)c2C)cc1 (stereo not given),/,2.7%,/,/,-10.6%
Cc1cc(C)c(C(=O)CSc2nc3ccccc3c(=O)[nH]2)cc1C,-8.6%,?,-0.9%,17.8µM*,-6.3%
COc1ccc(NC(=S)NC(=O)c2csnn2)cc1,-12.7%,-4.4%,79.3%,-42.7%,0.0%
CC(C)CSc1oc(-c2ccco2)nc1S(=O)(=O)c1ccccc1,10.5%,8.9%,0.9%,-30.5%,44.7µM*
